Measurements taken from PubChem BioAssay AID1508600 (Functional Genomics Laboratory (NCATS/FGL), 2020).
About 3,700 (7%) of roughly 53,000 sequences were called active.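 Rule for the calls: active = gene knockdowns whose robust z-score for IL-1 alpha signal is at least 2 or at most -2, so actives lie on both sides; inactive = the rest.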 This excerpt belongs to a sample that is enriched for actives.

Experiment: Components of the Cytosolic LPS Sensing Pathway: Gene Identification via Genome-wide siRNA Screen;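 note: robust z of the log signal after scaling to non-targeting control siRNA wells of the plate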
Settings: RAW264.7 macrophages, IL-1a HTRF, actives lie on both sides, screened at 100 nM (by protocol), cells primed 5 h with Pam3CSK4 first
Outline: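 Three distinct siRNAs per gene were tested singly at 100 nM in RAW264.7 macrophages. Following Pam3CSK4 priming and 24 hour LipidA transfection, IL-1a secretion was read by HTRF.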

z-score, inactive:
CGUGUUUGAUCACUACUCUTT against Tnfaip8l2 -0.593
UAACAGACCAGUAAAGGCCTT against Klra21 0.322
GCUCUGUGAGCGAAAGUUCTT against Synpo2 1.72
CCCAAAGCCCUUUUAAACUTT against Hmbs 0.301
GGAGCUCUACAUCAUAGACTT against Lhx1 0.579
GGCUUACAAUGUGAUUUACTT against Cd7 1.92
GGUAGCUGAAGAAGACUUCTT against Reg2 -0.591
GCCACAGGAUGCUAGCAAATT against Bex2 0.282
CCUUCUGUAUAGGUUCUGGTT against Slc41a3 0.716
GGAGGGUGAAGAGAAUGGUTT against R3hdm2 1.14
GUGGGAAAUCAGUAUUUCCTT against AI467606 1.23
GGAUGGAACAUAUGAUUAGTT against Vmn1r234 0.653
GGCACUUGAAUUUCUAAGUTT against Cbx5 0.0672
GGCUAACCGUAUCAGUCAUTT against Podnl1 -1.23
CCCAUAUUAAUUAUGGCGUTT against Hadha -0.189
GGUUGCUUGGAAUUAAAAGTT against Klhl1 -1.58
GGAGAGUCCAGUUUCCAUUTT against Rnf113a1 1.44
GGUCACUUCAUCCAUAGCUTT against Atmin -1.79
GCAAAUACUCAAGUUCAGATT against Cpt1b 0.382
GGGAAAUCAGAUAAAGCCCTT against Myl12a 0.874
GGGCAUCAGCAUUUGGUCATT against Med1 0.698
GCAAUGUGUGGUAAGUAAATT against Zfp738 -0.757
GGUCAUUCUAAUGACAAUCTT against Atg14 -0.014

z-score, active:
GGAUCUUGAAGACCAAAAATT against Kazn -2.14
CCAGUACAAAGCCACAAUATT against Rab7 5.54
GCUUCUAACUCUGUGAGGGTT against Defb29 -2.8
GGCUGAAAGUGAAGAAACGTT against Srp68 -2.11
CGCAGAACGUGAACACCAATT against Smad3 -2.47
GGAACCUAAACGAACAAGGTT against Col6a2 2.18
GGAGCAGUAUAUCCUACAUTT against Olfr510 2.82
